In PubChem BioAssay (NCI) one finds growth data, which are given here for 40 compounds.

Where “and” joins values, the source holds several entries; their conditions need not be identical. Identical values can stand only once. This is part of a sample that, as a whole, favours compounds with a hit. Of some 83,000 tested, about 20% had one in any assay.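 Each cell line was grown in a 96-well plate and treated with one concentration of compound for 48 hours. Values below 10 were considered active.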 Calls of active or inactive are those of the source.

For the assay, the system named is MCF7 breast. As to the kind of experiment: NCI-60 one-dose screen, 48 h (100 = growth as untreated, 0 = no growth, -100 = all killed). The conditions noted are these: 10 µM unless noted. How it is done: Growth inhibition of the MCF7 human tumor cell line is measured as a screen for anti-cancer activity. Cells are grown in 96 well plates and exposed to the test compound for 48 hours. Compounds are tested at a single concentration, which is 10^-5 M for most compounds. The reported endpoint is percent growth (GI% or GIPRCNT), where numbers from 0 - 100% represent growth inhibition, and numbers from -100% - 0 represent cell death. For example, a value of 40 represents 60% growth inhibition. A value of 0 means no net growth occurred over the course of the experiment. A value of -40 indicates 40% of cells at the beginning of the experiment died by the end of the experiment. A value of -100 means all cells are dead at the end of the experiment.
NCI-60 Human Tumor Cell Lines Screen was performed using the standard one-dose NCI protocol, which is described in more detail at https://dtp.cancer.gov/discovery_development/nci-60/default.htm.
Compounds with GIPRCNT values below 10 were considered active. Activity score was based on GIPRCNT using the following formula: […]
Score is 0 for GIPRCNT values of 100 or above, 50 for GIPRCNT values of 0, and 100 for GIPRCNT values of -100.
In the case of `CO[C@@H]([CH2][Hg][S]C#N)[C@@H]([CH2][Hg][S]C#N)OC`, the growth was 31% (inactive).
For `c1ccc2nc(OCCN3CC3)ccc2c1`, the growth was 71.4% (inactive).
Regarding `NC(=O)NC(=O)CI`, the growth is 94.3% (inactive).
Next, `O=C(N/N=C/c1ccc([N+](=O)[O-])o1)c1cc([N+](=O)[O-])cc([N+](=O)[O-])c1O`: 84.6% (inactive); `CC(C)CCC[C@@H](C)[C@H]1CC[C@H]2[C@@H]3CC=C4C[C@@H](OC(=O)Cc5ccc(N(CCCl)CCCl)cc5)CC[C@]4(C)[C@H]3CC[C@]12C`: 99% (inactive).
Turning to `NCCc1cc(O)c(O)cc1O`, the growth is 105% (inactive).
With `O=C(CCCN1CCC2(CC1)C(=O)NCN2c1ccc(F)cc1)c1ccc(F)cc1` the figure was 85.9% (inactive).
As for `CCCCN(CCCC)CC(O)c1ccccc1` (stereo not given), the growth is 105% (inactive).
In the case of `CCC1CN1P(=O)(OCCOC)N1CC1CC` (stereo not given), the growth was 99.4% (inactive).
On to `O=C1c2ccccc2C(=O)N1[N+](=O)[O-]`, for which the growth was 92.5% (inactive).
With `CC1COC(=O)C1` (stereo not given) the figure was 93.8% (inactive); with `CCCCCN1C(=O)C(CO)N=C(c2cccc(O)c2)c2ccccc21` (stereo not given), 91.1% [30 µM] (inactive); with `CNC(=O)Oc1ccccc1`, 87% (inactive).
On to `Clc1ccc(SSC(Cl)(Cl)Cl)cc1`, for which the growth was 108% (inactive).
As to `O=[N+]([O-])c1cc([N+](=O)[O-])c(Cl)c(Cl)c1Cl`, the growth was 2.17% (active).
As to `CC[CH2][Pb]([CH2]CC)([CH2]CC)[O]C(=O)C(F)(F)F`, the growth is -79.7% (active).
For `CCCCOC(=O)c1ccccc1C(=O)O.CCCCOC(=O)c1ccccc1C(=O)O.[Cu+2]`, the growth is 98.3% (inactive).
In the case of `C[C@]12CCC(=O)CC1CC[C@@H]1C2CC[C@@]2(C)C1CC[C@@H]2OC(=O)CC[Se][Se]CCC(=O)O[C@H]1CCC2[C@@H]3CCC4CC(=O)CC[C@]4(C)C3CC[C@@]21C` (stereo not given in full), the growth was 80.8% (inactive).
For the compound `O=C1NC(=O)C(O)(C2(O)C(=O)NC(=O)NC2=O)C(=O)N1`, the growth was 138% (inactive).
Consider `CC1(CF)NC(=O)NC1=O` (stereo not given), for which the growth is 92.7% (inactive).
As for `Cc1cc(C)nc(C)c1.[Cl][Hg][Cl]`, the growth was 82.7% (inactive).
With `CC(/C=N/N=C(N)N)=N\N=C(N)N` the figure was 76.8% (inactive).
In the case of `CC1(C)CC2(CC(C)(C)c3cc(O)c(O)cc32)c2cc(O)c(O)cc21`, the growth was 94.5% (inactive).
Take `CN1C(=O)NC(=O)C(N=Nc2ccc(Cl)cc2)C1=O` (stereo not given): the growth is 93% (inactive).
With `NS(=O)(=O)c1nc[nH]c1[N+](=O)[O-]`, the growth was 94.9% (inactive).
With `Nc1c(Br)cc([N+](=O)[O-])cc1[N+](=O)[O-]` the figure was 103% (inactive); with `COC(=O)C(=[N+]=[N-])C(=O)OC`, 88.3% (inactive); with `COc1cc(C2(C#N)CCN(C)CC2)cc(OC)c1OC`, 95.7% (inactive).
On to `O=C(O)C1[O][Sb][O]C1C(=O)O` (stereo not given), for which the growth was 92% (inactive).
Take `O=C(NCc1ccc([N+](=O)[O-])cc1)Nc1ccc(S(=O)(=O)F)cc1`: the growth was 83.7% (inactive).
As to `CC(C)[C@]12O[C@H]1[C@@H]1O[C@]13[C@]1(O[C@H]1C[C@H]1C4=C(CC[C@@]13C)C(=O)OC4)[C@@H]2OC(=O)OC(C)(C)C`, the growth was 18.5% (inactive).
For the compound `O=CN1N=C(c2ccc3c(c2)OCO3)CC1c1sc(N(CCCl)CCCl)nc1Cl` (stereo not given), the growth is 88.9% (inactive).
For the compound `O=C(O)c1cccc(CCl)c1`, the growth was 98.4% (inactive).
`OC1CCCCC1N1CCC(c2ccccc2)CC1` (stereo not given): the growth is 94.1% (inactive).
With `COc1ccc(CN2CCN(Cc3ccccc3)CC2)c(O)c1`, the growth is 99.7% (inactive).
As for `CC(CC(C#N)(c1ccccc1)c1ccccc1)N1CCOCC1` (stereo not given), the growth was 122% (inactive).
With `N#[N+]c1cnc([O-])[nH]c1=O`, the growth is 100% (inactive).
As for `CC12CC3OC(=O)C1COC14OC5(C2C1=O)C(O)(CCC1C4CC2OC24CC=CC(=O)C14C)C(=O)OC35C` (stereo not given), the growth is -49.7% [100 µM] (active) and -85% [100 µM] (active).
Next, `O=C(O)CCC1N=C(c2cccc(O)c2)c2ccccc2NC1=O` (stereo not given): 83.2% [30 µM] (inactive).
On to `CC1(C)N=C(N)N=C(N)N1c1ccc(OCCCCNC(=O)Nc2cccc(S(=O)(=O)F)c2)c(Cl)c1`, for which the growth is 15% (inactive).
